This assay deals with Cytochrome P450 3A4 (Homo sapiens) (UniProt P08684). Description: qHTS Assay for Activators of Cytochrome P450 3A4 (AID 885). Also: nearly all actives have a fitted effect of over 65% in size. The method in brief: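 Quantitative HTS format: compounds preincubated with 20nM human CYP3A4 and Luciferin-PPXE substrate at KM, reaction started by NADPH regeneration, stopped after 60 min, luciferase luminescence read 20 min later.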
In general terms: Quantitative high-throughput screening tests each substance at several concentrations.

A number with no mark means an inactive call. A call without a number means that no potency is given here. Activity calls are given as the source filed them. Calls follow the shape of the dose curve; as a rule, active = well fitted activation curve with a large enough effect; inconclusive = small, poorly fitted or top-dose-only effect; inactive = no such curve, though single readings can be large or run the other way.

Sequence of Cytochrome P450 3A4 (Homo sapiens) (P08684 whole entry, looked up): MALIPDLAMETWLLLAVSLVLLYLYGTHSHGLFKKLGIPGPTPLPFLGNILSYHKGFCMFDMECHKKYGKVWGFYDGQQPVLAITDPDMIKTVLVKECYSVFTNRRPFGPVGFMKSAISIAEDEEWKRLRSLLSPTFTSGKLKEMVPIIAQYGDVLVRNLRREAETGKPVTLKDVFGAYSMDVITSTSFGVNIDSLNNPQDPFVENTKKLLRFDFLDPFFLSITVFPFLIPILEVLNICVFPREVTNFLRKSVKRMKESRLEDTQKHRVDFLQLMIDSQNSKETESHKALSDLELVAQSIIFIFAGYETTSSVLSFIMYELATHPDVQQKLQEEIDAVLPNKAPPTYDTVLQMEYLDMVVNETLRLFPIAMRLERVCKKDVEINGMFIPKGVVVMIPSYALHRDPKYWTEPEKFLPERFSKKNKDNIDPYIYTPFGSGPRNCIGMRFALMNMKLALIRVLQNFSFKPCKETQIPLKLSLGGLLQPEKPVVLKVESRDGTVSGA

Regarding `COC(=O)[C@@H]1C[C@@]2(O)[C@H](O)[C@H](O)[C@H](O)C[C@H]2N1Cc1c(F)cccc1Cl`, the Potency result was “inactive”.

On to `CO[C@H]1COC(=O)[C@H](C)COC(=O)C/C=C\[C@@H](C)[C@H](OC)COC(=O)C/C=C\[C@@H]1C`, for which the activity change, positive = activation was -51.9% [at 11.4 µM].

For the compound `O=C(N/N=C1/C[C@@H](O)[C@@H](O)[C@@H]2[C@H]3C(=O)N(c4ccc(F)cc4F)C(=O)[C@@H]3CC[C@H]12)OCc1ccccc1`, the activity change, positive = activation is -37% [at 11.4 µM]. As for `Cn1c(N)c(C(=O)COC(=O)c2cc(C(F)(F)F)nc3ccccc23)c(=O)n(Cc2ccccc2)c1=O`, the Potency entry is “inactive”. Still for that read-out and setting: the entry for `Clc1ccc(C2[C@H]3CN(CC4CCCCC4)[C@H](c4ccccc4)C34CC2(c2ccccc2)C4)cn1` (stereo partly drawn) is “inactive”; for `COC(=O)c1ccc(C23CC4(C2)[C@H](CN(C)[C@@H]4c2ccccc2)C3c2ccc(C(F)(F)F)cc2)cc1` (stereo partly drawn) it is “inactive”. With `COC(=O)NC(/C(C(=O)OC)=C(\C)NCc1ccccc1)c1ccccc1` (stereo not drawn), the activity change, positive = activation was -30.2% [at 11.4 µM]. Take `CC(C)Cn1c(N)c(C(=O)COC(=O)c2cc(C(F)(F)F)nc3c(C(F)(F)F)cccc23)c(=O)n(C)c1=O`: the Potency result was “inactive”.

The values above are taken from PubChem BioAssay (NCATS).
